In PMC4336329 (PLoS ONE, 2015):
The campaign covered roughly 310,000 compounds. About 14,000 (4.5%) showed an effect of 50% or more. The effect is printed as a negative number. The full list was thinned out, with strong results kept by preference.

These compounds were tested against human ether-à-go-go-related gene (hERG) potassium channel (human, UniProt Q12809) (assay: primary screen, population patch clamp on CHO cells stably expressing hERG; higher = less effect of the substance).
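Also: peak tail current of the secondary pulse compared with the same well before compound.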

human ether-à-go-go-related gene (hERG) potassium channel, sequence (Q12809 whole entry, looked up): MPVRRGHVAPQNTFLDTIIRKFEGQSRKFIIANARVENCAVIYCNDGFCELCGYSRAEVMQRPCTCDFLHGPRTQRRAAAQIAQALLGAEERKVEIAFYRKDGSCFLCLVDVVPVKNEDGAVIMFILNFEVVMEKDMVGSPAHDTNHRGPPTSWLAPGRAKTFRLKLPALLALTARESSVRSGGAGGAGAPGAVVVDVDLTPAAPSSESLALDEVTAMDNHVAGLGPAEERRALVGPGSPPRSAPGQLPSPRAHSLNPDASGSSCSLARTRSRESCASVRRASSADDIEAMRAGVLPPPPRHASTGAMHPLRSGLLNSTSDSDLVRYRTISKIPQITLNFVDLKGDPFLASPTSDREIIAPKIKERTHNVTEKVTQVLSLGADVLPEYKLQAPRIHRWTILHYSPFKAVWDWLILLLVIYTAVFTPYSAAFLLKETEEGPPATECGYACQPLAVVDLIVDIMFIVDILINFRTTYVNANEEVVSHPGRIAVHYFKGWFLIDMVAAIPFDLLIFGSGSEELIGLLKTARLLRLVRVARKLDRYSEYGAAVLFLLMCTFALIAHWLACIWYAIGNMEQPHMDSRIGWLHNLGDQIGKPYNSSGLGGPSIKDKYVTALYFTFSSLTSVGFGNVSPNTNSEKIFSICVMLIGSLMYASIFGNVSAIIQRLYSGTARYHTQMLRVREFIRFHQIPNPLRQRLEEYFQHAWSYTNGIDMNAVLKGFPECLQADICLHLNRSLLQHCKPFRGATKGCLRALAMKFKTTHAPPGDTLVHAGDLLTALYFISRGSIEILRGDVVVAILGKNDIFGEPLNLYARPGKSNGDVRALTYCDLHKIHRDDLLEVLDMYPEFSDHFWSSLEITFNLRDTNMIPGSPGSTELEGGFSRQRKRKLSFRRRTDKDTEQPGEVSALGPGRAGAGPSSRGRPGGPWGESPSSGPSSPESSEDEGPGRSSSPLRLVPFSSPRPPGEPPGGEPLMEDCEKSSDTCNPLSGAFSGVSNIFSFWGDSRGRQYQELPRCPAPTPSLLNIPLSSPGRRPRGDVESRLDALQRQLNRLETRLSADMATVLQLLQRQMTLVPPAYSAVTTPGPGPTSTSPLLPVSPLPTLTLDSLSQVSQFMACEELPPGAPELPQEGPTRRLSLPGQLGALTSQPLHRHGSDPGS

Compound	hERG current change (%, negative = inhibition) at 10uM [%]
COc1ccc(CCNC(=O)CSc2nc(N)cc(=O)[nH]2)cc1OC	29.6
Cc1ccc2c(c1)sc(=NC(=O)C1CC1)n2C	-4.01
Nc1c(Cl)ncnc1NCC(O)CO (stereo not shown)	17.7
Cc1ccc(-n2c(=O)[nH]c3c(C(N)=O)nc(CC(C)C)nc32)cc1	4.8
CCN(CC(=O)NCc1ccc(Cl)cc1)C(=O)CSc1ccc(F)cc1	-71.1
CCN(c1ccccc1)S(=O)(=O)c1ccc(Cl)c(NC(=O)CSc2nnc(C)s2)c1	-24.2
CC1CC(C)CN(C(=O)c2nn(C)c3c2CS(=O)(=O)c2ccccc2-3)C1 (stereo not shown)	-12.7
S=C(NC1CCCC1)N1CCN(c2ccc(Cl)cc2)CC1	-13.6
CCc1ccc(CNCc2cccs2)cc1.Cl	-22.9
COc1cccc2c1OCC(C(=O)Nc1nccs1)=C2	-0.366
COc1ccccc1Nc1c2ccccc2nc2ccccc12	-71
CCCCNC(=O)O[C@H]1C[C@@H]2CCN3C(=O)CCC(C)(C)[C@H](C1)[C@H]23	-23.5
COc1ccc(CCn2c(=N)c(S(=O)(=O)c3ccc(Cl)cc3)cc3c(=O)n4ccccc4nc32)cc1	20.5
C/C(=N\NC(=S)Nc1ccc(F)cc1)C1CC1	-26.7
CSCCC(=O)N1CCCC(CO)(CCCc2ccccc2)C1 (stereo not shown)	-8.88
COc1ccc(-c2nc3ccccn3c2NCc2ccc3c(c2)OCO3)cc1	-82.4
CCOC(=O)C1(CCCc2ccccc2)CCN(C(=O)CCc2cnn(C)c2)CC1	-74.2
COc1cc2c(cc1OC)/C(=C/c1ccc(Cl)cc1)C(=O)OC2	-36.4
Cc1cccc(OCC(=O)OCC(=O)c2c(N)n(C)c(=O)n(C)c2=O)c1	-13.1
N#Cc1c(N)n[nH]c1Cc1cccc2ccccc12	12.3
S=C(Nc1ccccc1)N1CCN(C/C=C/c2ccccc2)CC1	-8.71
CNC(=S)SCCOc1ccccc1	-4.52
CN1CC(C(=O)c2ccc([N+](=O)[O-])cc2)C(c2ccc(Cl)cc2)C1 (stereo not shown)	-75.6

Compound	hERG current change (%, negative = inhibition) at 10uM [%]
CC(C)C(=O)N1CCN(c2ccc(NC(=O)c3cccs3)cc2Cl)CC1	-14.7
O=C1CNC(=O)N1	13.6
CCOCCN1CCN(c2c(CC)c(C)nc3cc(-c4cc(OC)cc(OC)c4)nn23)CC1	-72.4
CN(CCNC(=O)c1ccc(CS(=O)(=O)c2c(Cl)cccc2Cl)o1)CCc1ccccc1	-70
CC(C)C(=O)Nc1ccc(NC(=O)c2ccc(COc3ccccc3)cc2)cc1	16.3
Cc1ccc(-c2csc3nc(SCC(=O)N(C)C)n(Cc4ccccc4)c(=O)c23)cc1	-26
CN(C)S(=O)(=O)c1cccc(-c2cn3ccccc3n2)c1	-2.91
CCOC(=O)c1ccc(NS(=O)(=O)c2cc3c4c(c2)CCN4C(=O)CC3)cc1	-9.74
CCOC(=O)c1sc2nc(CC(=O)OC)nc(NCc3ccc(Cl)cc3)c2c1C	-7.35
CCn1c(/C=C/N(C(C)=O)c2ccccc2)[n+](CC)c2ccc(Cl)cc21.[I-]	2.3
Cc1cccc(CCNC(=O)Cn2ncc3c([nH]c4ccccc43)c2=O)c1	14.2
Cc1cc(=O)oc2c(C)c(OCC(=O)Nc3cccnc3)ccc12	-25.3
COc1cc(/C=C2\OC(=O)c3c(OC)cccc32)ccc1O	15.6
Cc1ccc(S(=O)(=O)N2[C@@H](c3cccc(Cl)c3)C(C(=O)O)=CC[C@H]2c2cccs2)cc1	13.7
N#CC1=C(Nc2ccccc2)SC=C(c2ccc(Cl)c(Cl)c2)N=C1N1CCOCC1	-50.9
O=C(CCS(=O)(=O)c1ccc(F)cc1)Nc1nc(-c2ccccn2)cs1	-12.6
O=[N+]([O-])c1ccc(NCc2ccc(Cl)cc2)nc1	0.977
N#Cc1ccccc1NC(=O)CN1CCOCC1	13.4
Cc1nc2ccccc2c(C)c1CC(=O)N(C)CC(=O)Nc1cccc(F)c1	-55.9
COc1ccc(C(=O)N2CCN(C3CCCCC3)CC2)cc1OC.O=C(O)C(=O)O	-73.6
COc1ccc(C(=O)Nc2ccccc2C(=O)NC(C)C)cc1OC	-6.82
CC(=O)N1N=C(c2cccc(NS(C)(=O)=O)c2)CC1c1ccc2c(c1)OCO2 (stereo not shown)	-59.2
Cc1cc(=O)oc2cc(OCC(=O)c3ccccc3)ccc12	10.9

Compound	hERG current change (%, negative = inhibition) at 10uM [%]
COc1ccc(C(CNC(=O)c2ccc(-c3cccc(C(F)(F)F)c3)o2)N2CCOCC2)cc1 (stereo not shown)	-6.09
COc1ccc(C(=O)N2CCN(c3ccc(NC(=O)Cc4ccccc4)cc3)CC2)cc1	-31.8
O=C(CN1C2CCCC1CC(NC(=O)c1ccccc1)C2)Nc1ccccc1 (stereo not shown)	-50.7
O=S(=O)(NCC1(N2CCOCC2)CCCCC1)c1ccc(Cl)cc1C(F)(F)F	-0.581
CCOC(=O)C1CCN(C(=O)C2CCN(c3nnc(-n4cccc4)s3)CC2)CC1	-62.5
O=C(N/N=C/c1cn[nH]c1-c1ccc(F)cc1)c1ccncc1	6.55
O=C(Cn1c(=O)n2ncnc2c2c3c(sc21)CCCC3)c1ccccc1	-20.1
Cl.OC(CN1C2=NCCCN2c2ccccc21)c1ccc2c(c1)OCO2 (stereo not shown)	-70.2
CC(C)c1cc(C(=O)N2CCCC(CCC(=O)N3CCN(c4ccccn4)CC3)C2)no1 (stereo not shown)	-36.8
CCOC(=O)N1CCN(S(=O)(=O)c2ccc(C(=O)N(CCN(C)C)c3nc4c(C)cccc4s3)cc2)CC1.Cl	-37.5
O=C(Oc1c(-c2ccccc2)c(=O)n2c3c(cccc13)CC2)c1ccco1	-62
COc1ccc(-n2c(Cc3cccn3C)nnc2SCC(=O)Nc2ccccc2OC)cc1	-38.5
O=C(Cn1cc(C(=O)C2CC2)c2ccccc21)NCc1ccccc1	3.43
CC(OC(=O)Cc1c[nH]c2ccccc12)C(=O)Nc1ccccc1F (stereo not shown)	-11.7
Cn1c(N)c(S(=O)(=O)N2CCCC2)c(=O)n(C)c1=O	26.2
COc1cccc(OC)c1C(=O)Nc1ccc(Cc2ccncc2)cc1	8.86
CCn1cc(C(=O)NCc2cccc(C(F)(F)F)c2)c(=O)c2ccc(C)nc21	2.71
O=C(C1CCN(S(=O)(=O)c2cnc[nH]2)CC1)N1CCN(c2ccc([N+](=O)[O-])cc2)CC1	-1.78
CCOC(=O)CCNC(=O)N1CCC(CCOc2ccccc2)(C(=O)OCC)CC1	-16.1
N#C/C(=C/c1ccc(O)cc1)C(=O)NCc1ccc(Cl)cc1	23.1
CO/N=C/NC(=O)Cc1cn(-c2ncc(C(F)(F)F)cc2Cl)c2ccccc12	3.84
COC(=O)CN1C(=S)N(C)C(=O)/C1=C/c1cccs1	5.21
CC(C)C1N=C2c3ccccc3N=C(SCC#N)N2C1=O (stereo not shown)	5.14

Compound	hERG current change (%, negative = inhibition) at 10uM [%]
COc1ccc(CC(=O)Nc2c3c(nn2-c2cccc(Cl)c2)CS(=O)C3)cc1 (stereo not shown)	-37.1
CCn1c(-c2cccnc2)n[nH]c1=S	0.542
Cn1c(=O)n(C)c2cc(C(=O)c3ccccc3)ccc21	-1.74
CCn1c2ccccc2c2nnc(SCCN3CCCCC3)nc21	-39.1
O=C(CN1C(=O)NC(c2ccccc2)(c2ccccc2)C1=O)N1CCOCC1	0.969
Cc1ccc(S(=O)(=O)N2CCN(C(=O)c3c(-c4ccccc4)noc3C)CC2)cc1C	1.83
Cc1oc(-c2ccc(Cl)cc2)nc1CN1CCCC(C(=O)NCc2cccnc2)C1 (stereo not shown)	-60.8
O=C(C1CCCN(Cc2nc(-c3ccc(Cl)cc3)no2)C1)N1CCOCC1 (stereo not shown)	1.39
COc1ccccc1C1=NCc2nnc(CSC)n2-c2ccc(Cl)cc21	-19.1
O=C(NCc1ccc(F)cc1)C1CCCN(c2cnccn2)C1 (stereo not shown)	-65
COCCN(C(=O)COC(=O)CCc1ccc(OC)cc1)c1c(N)n(Cc2ccccc2)c(=O)[nH]c1=O	27.6
Cc1cc(C)nc(N/N=C/c2cn[nH]c2-c2ccc(F)cc2)n1	8.66
CCCn1c2ccc(F)cc2c2nnc(NN)nc21	-1.94
Cc1c(C)n(C)c2ccc(C(=O)NCCCN3CCCCC3C)cc12 (stereo not shown)	-19.6
CCN1C(=O)/C(=C\c2cccs2)C(C(=O)OC)=C1C	5.41
O=C(CCn1c(=O)c2cccn2c2ccc(F)cc21)NCc1cccc(F)c1	23.4
COc1cccc(CNC(=O)COc2cccc(-n3cnnn3)c2)c1	-18.9
Cc1ccc(NC(=S)N2CCC(O)CC2)c(C)c1	16.3
NNC(=O)CNS(=O)(=O)c1ccc([N+](=O)[O-])cc1	17.4
CCOC(=O)C1CCCN(Cc2cccc(Cl)c2)C1 (stereo not shown)	-8.02
CCOC(=O)c1cccc(NC(=O)CSc2nnc(-c3ccoc3C)n2CCOC)c1	-19.7
Cc1ccc(Nc2nnc(SCn3nnc4ccccc4c3=O)s2)cc1	2.83
